“And” between values parts separate entries of the source, which are not always exact repeats. Identical values can stand only once. Inconclusive results are not listed. Some structures have more than one record in an assay (separate samples or runs), and their calls can disagree. The source made the active and inactive calls. The call rests on the fitted dose curve; in most records, active means well fitted curve in the direction sought with a large enough effect; inconclusive means small, poorly fitted or top-dose-only effect, or another doubt; inactive means no such curve, though single readings can be large; an effect the other way counts as inactive or inconclusive.

Test [1] can be described thus: Quantitative high throughput screen for delayed death inhibitors of the malarial parasite plastid, 48 hour incubation (AID 488752). Further: nearly all actives have a fitted effect of over 65% in size. The method, boiled down: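 Cultures: infected erythrocytes at final 2% hematocrit and 0.1% parasitemia in Albumax-supplemented RPMI. Parasites express integrated firefly luciferase. Incubation with compound lasts 48 h before luminescent detection of remaining reporter activity.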

Test [2] deals with Thioredoxin reductase 1, cytoplasmic (Rattus norvegicus) (UniProt O89049). Briefly: qHTS Assay for Substrates of Mammalian Selenoprotein Thioredoxin Reductase 1 (TrxR1) (AID 488772).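 Further: series mostly up to about 57 µM; a drop in NADPH fluorescence below the no-compound background marks a TrxR1 substrate.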 In short, it runs like this:
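In this dual-purpose format, potential substrates are identified from the first fluorescence read after selenite addition, not from the 8-minute delta. Rat enzyme is preincubated with NADPH and then with compound at ~22 deg C.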
For orientation: qHTS replaces the single test concentration by a dilution series.

The target of test [3] is Flap endonuclease 1 (Homo sapiens) (UniProt P39748). The test is described as follows: qHTS Validation Assay for the Inhibitors of Human Flap endonuclease 1 (FEN1) (AID 488816). Further: potency means the concentration at half of the fitted maximal effect. The method, boiled down: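 qHTS format: compounds and 10 nM FEN1 incubated 15 min at room temperature before adding 50 nM substrate. Cleavage followed by reads at 0 and 15 min; normalized data fitted to a four-parameter Hill curve.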
Sequence of Flap endonuclease 1 (Homo sapiens) (P39748 whole entry, looked up): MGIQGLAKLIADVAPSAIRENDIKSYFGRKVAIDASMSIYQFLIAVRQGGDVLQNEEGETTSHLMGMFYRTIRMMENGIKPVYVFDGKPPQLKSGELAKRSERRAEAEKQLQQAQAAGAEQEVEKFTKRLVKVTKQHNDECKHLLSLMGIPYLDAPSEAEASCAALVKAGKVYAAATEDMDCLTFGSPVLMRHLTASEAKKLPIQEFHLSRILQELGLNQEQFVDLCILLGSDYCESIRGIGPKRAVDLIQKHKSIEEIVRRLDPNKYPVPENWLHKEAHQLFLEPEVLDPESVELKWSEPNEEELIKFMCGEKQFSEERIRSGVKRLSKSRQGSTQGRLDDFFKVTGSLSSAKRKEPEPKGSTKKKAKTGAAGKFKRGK

For test [4], the target named is M-phase phosphoprotein 8 (Homo sapiens) (UniProt Q99549). The test is described as follows: qHTS Validation Assay for Inhibitors for MPP8 Chromodomain Interactions with Methylated Histone Tails (AID 488949). Further: nearly all actives have a fitted effect of over 55% in size. Further: potency means the concentration at half of the fitted maximal effect. In short, it runs like this: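 MPP8 (50 nM) was pre-bound to 50 nM biotinylated H3(1-18)K9me3 peptide in PBS pH 7.4 with 0.01% Tween-20. Compounds were then added for 30 min at room temperature, and complex disruption was read by AlphaScreen with streptavidin donor and nickel-chelate acceptor beads.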
Sequence of M-phase phosphoprotein 8 (Homo sapiens) (Q99549 whole entry, looked up): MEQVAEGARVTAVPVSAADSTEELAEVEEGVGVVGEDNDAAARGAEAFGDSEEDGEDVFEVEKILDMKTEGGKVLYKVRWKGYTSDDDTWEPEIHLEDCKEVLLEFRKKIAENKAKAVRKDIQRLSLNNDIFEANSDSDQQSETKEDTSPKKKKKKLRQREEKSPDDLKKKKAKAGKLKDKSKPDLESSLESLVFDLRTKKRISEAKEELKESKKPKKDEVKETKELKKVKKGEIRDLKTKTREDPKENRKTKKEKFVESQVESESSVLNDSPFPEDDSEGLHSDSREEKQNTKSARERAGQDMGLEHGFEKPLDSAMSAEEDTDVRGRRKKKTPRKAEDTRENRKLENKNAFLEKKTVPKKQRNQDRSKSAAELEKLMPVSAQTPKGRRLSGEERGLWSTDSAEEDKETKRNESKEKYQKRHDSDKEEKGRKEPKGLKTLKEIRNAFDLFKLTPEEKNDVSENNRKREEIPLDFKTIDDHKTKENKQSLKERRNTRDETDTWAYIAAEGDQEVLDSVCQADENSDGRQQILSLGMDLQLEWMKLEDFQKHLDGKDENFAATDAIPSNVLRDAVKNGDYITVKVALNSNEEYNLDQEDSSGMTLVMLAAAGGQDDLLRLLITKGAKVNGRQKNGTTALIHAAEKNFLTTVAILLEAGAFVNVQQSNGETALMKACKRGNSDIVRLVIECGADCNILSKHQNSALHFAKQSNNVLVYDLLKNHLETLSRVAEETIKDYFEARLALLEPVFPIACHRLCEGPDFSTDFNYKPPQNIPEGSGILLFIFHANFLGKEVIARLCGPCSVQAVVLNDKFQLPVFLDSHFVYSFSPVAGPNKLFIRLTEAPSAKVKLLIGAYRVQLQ

For test [5], the target named is Methanococcus maripaludis chaperonin (MmCpn) (UniProt Q6LX38). Briefly: High-Throughput Screening for Modulators of Cytosolic Chaperonin Activity: MmCpn Primary Screen (AID 488978).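 Further: 50 nM MmCpn enzyme hydrolysing 30 µM ATP at 37 °C.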 In short, it runs like this: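 MmCpn at 50 nM final was preincubated 5 min at RT with compound. ATP was then added at 30 uM final for 10 min at 37 C. ADP formed was detected by Transcreener HTRF (665/590 nm).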
Sequence of Methanococcus maripaludis chaperonin (MmCpn) (Q6LX38 1-543): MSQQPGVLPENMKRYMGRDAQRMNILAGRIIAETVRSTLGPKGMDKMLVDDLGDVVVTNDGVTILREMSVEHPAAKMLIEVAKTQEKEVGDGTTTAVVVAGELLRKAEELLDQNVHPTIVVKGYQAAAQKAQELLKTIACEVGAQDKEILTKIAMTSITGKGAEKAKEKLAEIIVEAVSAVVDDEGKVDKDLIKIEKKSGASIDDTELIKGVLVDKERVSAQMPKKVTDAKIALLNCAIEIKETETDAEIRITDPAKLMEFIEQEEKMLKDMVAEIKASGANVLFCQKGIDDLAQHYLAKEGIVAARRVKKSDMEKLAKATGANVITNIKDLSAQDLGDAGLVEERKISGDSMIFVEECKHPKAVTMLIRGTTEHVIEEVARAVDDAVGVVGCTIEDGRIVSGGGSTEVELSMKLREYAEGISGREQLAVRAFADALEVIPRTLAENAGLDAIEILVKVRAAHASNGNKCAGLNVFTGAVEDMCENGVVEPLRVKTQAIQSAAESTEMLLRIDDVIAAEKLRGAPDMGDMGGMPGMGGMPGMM

The target of test [6] is Transient receptor potential cation channel subfamily V member 1 (Homo sapiens) (UniProt Q8NER1). The test is described as follows: HTS Assay for Compounds that Act as Enhancers of the Vanilloid Receptor 1 (AID 488979). In short, it runs like this: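 Calcium influx kinetics via Fluo-8 (480/520 nm) in TRPV1-expressing cells, 2000/well cultured overnight at 35.5C. Compound-alone read 3 min (agonist phase), followed by EC20 capsaicin challenge for 2 min (enhancer phase).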
Sequence of Transient receptor potential cation channel subfamily V member 1 (Homo sapiens) (Q8NER1 whole entry, looked up): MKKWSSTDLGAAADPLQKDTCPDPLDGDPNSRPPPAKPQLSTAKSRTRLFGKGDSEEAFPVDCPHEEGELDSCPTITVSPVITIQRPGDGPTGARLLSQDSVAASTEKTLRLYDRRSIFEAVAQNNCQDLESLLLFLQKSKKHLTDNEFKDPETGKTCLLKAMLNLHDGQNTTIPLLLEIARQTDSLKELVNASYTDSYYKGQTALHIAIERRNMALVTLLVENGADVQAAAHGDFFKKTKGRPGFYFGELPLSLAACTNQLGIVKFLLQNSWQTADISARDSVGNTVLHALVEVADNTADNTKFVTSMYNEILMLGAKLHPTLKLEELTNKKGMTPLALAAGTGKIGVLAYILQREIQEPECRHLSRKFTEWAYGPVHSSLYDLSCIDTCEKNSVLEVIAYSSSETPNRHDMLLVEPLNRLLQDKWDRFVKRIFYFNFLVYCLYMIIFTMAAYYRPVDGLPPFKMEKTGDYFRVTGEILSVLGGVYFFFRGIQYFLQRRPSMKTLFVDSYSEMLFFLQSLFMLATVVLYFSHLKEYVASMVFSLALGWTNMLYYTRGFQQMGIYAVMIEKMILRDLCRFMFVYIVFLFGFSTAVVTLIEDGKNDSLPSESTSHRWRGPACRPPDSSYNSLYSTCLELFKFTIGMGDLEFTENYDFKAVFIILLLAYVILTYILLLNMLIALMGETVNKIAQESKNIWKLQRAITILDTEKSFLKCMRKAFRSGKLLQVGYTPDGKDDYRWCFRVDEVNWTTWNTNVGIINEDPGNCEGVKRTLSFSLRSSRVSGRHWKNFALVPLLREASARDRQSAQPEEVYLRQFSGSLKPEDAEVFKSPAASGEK

For test [7], the target named is Thioredoxin reductase 1, cytoplasmic (Rattus norvegicus) (UniProt O89049). Briefly: qHTS Assay for Inhibitors of Mammalian Selenoprotein Thioredoxin Reductase 1 (TrxR1) (AID 488773). Further: nearly all actives have a fitted effect of over 40% in size. Further: potency means the concentration at half of the fitted maximal effect. Particulars: Potency: inhibition. In short, it runs like this:
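Inhibition is scored from the loss of NADPH fluorescence between first and last reads of an 8-min kinetic run. Selenite (400 uM) was the substrate, added after 15 min compound preincubation at room temperature.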

The target of test [8] is Chromobox protein homolog 1 (Homo sapiens) (UniProt P83916). The test is described as follows: qHTS Validation Assay for Inhibitors of HP1-beta Chromodomain Interactions with Methylated Histone Tails (AID 488953). Further: nearly all actives have a fitted effect of over 50% in size. Further: potency means the concentration at half of the fitted maximal effect. In short, it runs like this: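 Compounds pinned into a preassembled complex of HP1-beta and trimethyl-K9 histone H3(1-18) biotin peptide (50 nM each; PBS pH 7.4, 0.01% Tween-20). After 30 min, bead-based AlphaScreen detection followed.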
Sequence of Chromobox protein homolog 1 (Homo sapiens) (P83916 whole entry, looked up): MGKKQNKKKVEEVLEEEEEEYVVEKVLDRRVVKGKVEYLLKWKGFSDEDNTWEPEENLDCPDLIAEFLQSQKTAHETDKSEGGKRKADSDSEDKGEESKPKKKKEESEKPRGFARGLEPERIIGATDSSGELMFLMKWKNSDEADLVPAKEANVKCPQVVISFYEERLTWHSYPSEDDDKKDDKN

Sequence of Thioredoxin reductase 1, cytoplasmic (Rattus norvegicus) (O89049 whole entry, looked up): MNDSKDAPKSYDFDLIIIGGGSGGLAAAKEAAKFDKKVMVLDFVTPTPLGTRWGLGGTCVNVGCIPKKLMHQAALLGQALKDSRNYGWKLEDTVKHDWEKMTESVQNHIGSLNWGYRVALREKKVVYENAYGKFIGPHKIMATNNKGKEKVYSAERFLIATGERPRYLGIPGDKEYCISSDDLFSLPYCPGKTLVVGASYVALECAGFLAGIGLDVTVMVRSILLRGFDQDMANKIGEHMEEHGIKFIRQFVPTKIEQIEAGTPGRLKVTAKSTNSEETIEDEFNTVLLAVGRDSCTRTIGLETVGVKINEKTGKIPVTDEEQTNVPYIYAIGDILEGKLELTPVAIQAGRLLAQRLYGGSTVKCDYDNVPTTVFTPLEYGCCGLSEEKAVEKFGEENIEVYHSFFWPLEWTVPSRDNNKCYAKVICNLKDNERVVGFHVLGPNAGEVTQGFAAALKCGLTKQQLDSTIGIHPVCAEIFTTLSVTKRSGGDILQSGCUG

Take `NCCCS(=O)(=O)O`: the Potency result in test [1], in test [2], in test [3] and in test [4] was “inactive” throughout. The molecule was called inactive in test [5] and in test [6].

Turning to `O=C(/C=C/c1ccc(O)c(O)c1)OCCc1ccccc1`, the Potency result in test [2], in test [7] and in test [3] was “inactive” each time. In addition, the molecule was called inactive in test [5] and in test [6].

In the case of `CN1CCc2cc(NC(=O)Nc3cccnc3)ccc21`, the Potency result in test [2], in test [7], in test [3] and in test [4] was “inactive” each time. For the same molecule, the molecule was called inactive in test [5] and in test [6].

Turning to `NC(N)=NC(=O)c1nc(Cl)c(N2CCCCCC2)nc1N`, the Potency result in test [7] and in test [3] was “inactive” throughout. Further, the Potency in test [4] is 44.7 µM (active) and inactive. Besides, the molecule was classed as inactive in test [5].

For `C=CC(=O)c1ccc(CCCCCC)cc1`, the Potency entry in test [2], in test [3] and in test [4] was “inactive” each time. Moreover, the Potency in test [7] was 15 µM (active). Besides, the call in test [5] was inactive.

Take `CC(N)C(=O)OC(C)(C)Cc1ccc(Cl)cc1` (stereo unspecified): the Potency result in test [2] and in test [7] was “inactive” in each case. In addition, in test [5], the molecule was called inactive.

As to `C=CC(C)=C[C@@]1(C)SC(=O)C(C)=C1O`, the Potency result in test [2], in test [7] and in test [3] was “inactive” each time. In test [5], the molecule was classed as inactive.

Regarding `O=C(O)CC1CC(c2ccccc2)=NO1` (stereo unspecified), the Potency result in test [2], in test [7], in test [4] and in test [8] was “inactive” each time. In addition, in test [5], the molecule was classed as inactive.

Take `O=C(c1ccc(Cl)cc1)N1CCN(c2ccc([N+](=O)[O-])c3ncccc23)CC1`: the Potency entry in test [2], in test [7], in test [3] and in test [8] was “inactive” each time. For the same molecule, the molecule was called inactive in test [5].

Consider `CC(C)CC(NP(=O)(O)O[C@@H]1O[C@@H](C)[C@H](O)[C@@H](O)[C@H]1O)C(=O)NC(Cc1c[nH]c2ccccc12)C(=O)O` (stereo partly specified), for which the Potency entry in test [2], in test [7] and in test [8] was “inactive” in each case. Also, in test [5], the call was inactive.

In the case of `CCNC(=O)[C@H]1O[C@@H](n2cnc3c(N)nc(NCCc4ccc(CCC(=O)O)cc4)nc32)[C@H](O)[C@@H]1O`, the Potency entry in test [2], in test [7], in test [3] and in test [4] was “inactive” each time. Also, the molecule was classed as inactive in test [5].

For `CN(C)c1ccc(/C=C2\C(=O)Nc3ccccc32)cc1`, the Potency entry in test [3] was “inactive”. For the same molecule, the Potency in test [4] was 28.2 µM (active) and 10.6 µM (active); in test [8] it was 28.2 µM (active). Besides, the call in test [5] and in test [6] was inactive.

With `Cn1ncc(S(=O)(=O)Cc2ccccc2)c(Br)c1=O`, the Potency entry in test [2] and in test [3] was “inactive” each time. Besides, in test [7], the Potency is 0.947 µM (active). Besides, the molecule was classed as inactive in test [5].

As for `COc1cc2nc(N3CCN(C(=O)OCc4ccccc4)C(C(=O)NC(C)(C)C)C3)nc(N)c2cc1OC` (stereo unspecified), the Potency result in test [2], in test [7] and in test [8] was “inactive” in each case. For the same molecule, the call in test [5] and in test [6] was inactive.

For the molecule `CC1OC1P(=O)(O)O` (stereo unspecified), the Potency entry in test [2], in test [7] and in test [3] was “inactive” each time. The call in test [5] was inactive.

In the case of `Nc1nc(SCc2ccc([N+](=O)[O-])cc2)c2ncn([C@@H]3O[C@H](CO)[C@@H](O)[C@H]3O)c2n1`, the Potency entry in test [7], in test [3], in test [4] and in test [8] was “inactive” each time. Further, the molecule was classed as inactive in test [5].

Regarding `Cc1ccc(S(=O)(=O)/C=C/C#N)cc1`, the Potency result in test [2] and in test [3] was “inactive” in each case. The values for the Potency in test [7] and in test [8] were 0.238 µM (active) and 39.8 µM (active), respectively. For the same molecule, in test [5], the molecule was called inactive.

Turning to `CNC(=O)[C@H]1O[C@@H](n2cnc3c(NCc4cccc(I)c4)ncnc32)[C@H](O)[C@@H]1O`, the Potency result in test [2], in test [7] and in test [3] was “inactive” in each case. Further, in test [5], the result was inactive.

For the molecule `CSc1nc(N)c2ncn([C@@H]3O[C@H](COP(=O)(O)OP(=O)(O)OP(=O)(O)O)[C@@H](O)[C@H]3O)c2n1`, the Potency result in test [2], in test [7], in test [3] and in test [8] was “inactive” each time. Further, the result in test [5] was inactive.

Consider `O=C1NC(=O)/C(=C/c2ccc(-c3ccc(F)cc3O)o2)S1`, for which the Potency entry in test [2] is “inactive”. Moreover, the Potency in test [3] was 26.7 µM (active). Moreover, the result in test [5] was inactive.

Take `CCCCCCCCCCCCCCCCCC(=O)OC(CC(=O)O)C[N+](C)(C)C` (stereo unspecified): the Potency entry in test [2], in test [7] and in test [3] was “inactive” throughout. Moreover, the call in test [5] and in test [6] was inactive.

In the case of `Oc1cc2c(cc1O)CN(C(=S)NCCc1ccc(Cl)cc1)CCC2`, the Potency result in test [2] and in test [3] was “inactive” throughout. Also, the Potency in test [4] was 39.8 µM (active) and inactive. Moreover, the call in test [5] and in test [6] was inactive.

On to `CCOC(=O)N1CCN(/[N+]([O-])=N/Oc2ccc([N+](=O)[O-])cc2[N+](=O)[O-])CC1`, for which the Potency entry in test [2], in test [3] and in test [4] was “inactive” in each case. In test [7], the Potency was 6.7 µM (active). Moreover, the molecule was called inactive in test [5].

As for `CN1CCc2ccccc2Cc2[nH]c3ccccc3c2CC1`, the Potency entry in test [2] and in test [3] was “inactive” throughout. The outcome in test [5] and in test [6] was inactive.

Consider `C[C@@H](NC(=O)/C(C#N)=C/c1ccc(O)c(O)c1)c1ccccc1`, for which the Potency entry in test [7] and in test [3] was “inactive” each time. In addition, the Potency in test [8] was 8.91 µM (active). The molecule was classed as inactive in test [5] and in test [6].

As to `CNCC[C@H](Oc1ccc(C(F)(F)F)cc1)c1ccccc1`, the Potency entry in test [2], in test [7], in test [3] and in test [4] was “inactive” throughout. Further, the molecule was classed as inactive in test [5].

As to `O=C(/C=C/c1ccc(O)cc1)c1ccc(O)cc1O`, the Potency result in test [2], in test [3] and in test [4] was “inactive” throughout. In addition, the molecule was classed as inactive in test [5] and in test [6].

For `COc1ccc(/C=C/C(=O)Nc2ccccc2C(=O)O)cc1OC`, the Potency result in test [2], in test [7] and in test [4] was “inactive” throughout. The call in test [5] and in test [6] was inactive.

`CCc1c(C(=O)NCCc2ccc(N3CCCCC3)cc2)[nH]c2ccc(Cl)cc12`: the Potency entry in test [2], in test [7] and in test [3] was “inactive” in each case. The Potency in test [8] is 20 µM (active). In addition, the result in test [5] was inactive.

Turning to `O=C(c1ccc(OCCCc2cnc[nH]2)cc1)C1CC1`, the Potency result in test [2], in test [7] and in test [3] was “inactive” throughout. In test [5], the result was inactive.

Turning to `CN(C)CCCO[C@@H]1[C@H]2OC(C)(C)O[C@H]2O[C@@H]1[C@H](O)CO`, the Potency entry in test [2], in test [7], in test [3] and in test [4] was “inactive” throughout. The molecule was classed as inactive in test [5].

Turning to `C[N+]1(C)C2CC(OC(=O)[C@H](CO)c3ccccc3)CC1C1OC12` (stereo partly specified), the Potency result in test [2] and in test [7] was “inactive” in each case. Also, the molecule was classed as inactive in test [5].

On to `CC(C)NC[C@@H](O)c1ccc(O)c(O)c1`, for which the Potency result in test [2], in test [3] and in test [4] was “inactive” throughout. The molecule was called inactive in test [5].

`CCCn1c(=O)c2[nH]c(-c3ccc(OCC(=O)NCCN)cc3)nc2n(CCC)c1=O`: the Potency result in test [2], in test [7], in test [3] and in test [4] was “inactive” throughout. In addition, the outcome in test [5] and in test [6] was inactive.

Consider `CC(C)(C)c1ccc(S(=O)(=O)/C=C/C#N)cc1`, for which the Potency entry in test [2] and in test [3] was “inactive” each time. Besides, the Potency was 0.377 µM (active) in test [7] and 44.7 µM (active) in test [8]. The molecule was called inactive in test [5].

As to `N#C/C(=C\c1ccc(-c2cc(Cl)ccc2Cl)o1)C(=O)Nc1cccc2ncccc12`, the Potency entry in test [2], in test [3] and in test [4] was “inactive” each time. Moreover, the molecule was called inactive in test [5].

In the case of `N.N.N.N.N.N.N.N.N.N.N.N.N.N.O.O.[Ru+4].[Ru+5].[Ru+5]`, the Potency in test [4] is 8.44 µM (active).

In the case of `O=P(O)(O)C(Cl)(Cl)P(=O)(O)O`, the Potency entry in test [2], in test [7] and in test [3] was “inactive” throughout. In test [5], the call was inactive.

`O=[N+]([O-])c1ccc2c(c1)S(=O)(=O)C=C2`: the Potency result in test [2] and in test [3] was “inactive” in each case. Also, the Potency in test [7] is 2.12 µM (active). Moreover, the outcome in test [5] was inactive.

For `OC[C@H]1O[C@@H](n2cnc3c(Nc4ccccc4)ncnc32)[C@H](O)[C@@H]1O`, the Potency result in test [2], in test [7] and in test [3] was “inactive” throughout. Further, in test [8], the Potency is 0.006 µM (active). Besides, the result in test [5] was inactive.
